Source: the supplement of paper PMC11732987, “Enantioselective OTUD7B fragment discovery through chemoproteomics screening and high-throughput optimisation” (Communications Chemistry, 2025)

Experiments:
Assay in all cases: log2 ratio of Biotin-Ahx-Ub-VS probe labelling (fragment/DMSO); higher = less target engagement (more negative = stronger competition), active = hit call of the paper (q ≤ 0.05, log2 ratio ≤ -1)
Details in all cases: compound concentration: 200 uM; treatment time: 3 h
USP34 = USP34 (UniProt Q70CQ2)
Summary of the method: (§1)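 HEK293T lysate, 495 µg per sample in Tris/CHAPS/IGEPAL buffer with protease inhibitors, was treated in triplicate with fragment at 200 µM or vehicle for 3 h and then with Biotin-Ahx-Ub-VS at 0.5 µM final for 1 h. Labelled DUBs were NeutrAvidin-enriched, digested with LysC and trypsin, and run by diaPASEF LC-MS/MS. Spectronaut label-free quantities were global-median-normalised, and values are average log2 fragment/vehicle ratios by unpaired t-test on proteins with ≥2 unique peptides.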

USP36 = target: T1, USP36 (UniProt Q9P275)
T1 sequence (whole entry): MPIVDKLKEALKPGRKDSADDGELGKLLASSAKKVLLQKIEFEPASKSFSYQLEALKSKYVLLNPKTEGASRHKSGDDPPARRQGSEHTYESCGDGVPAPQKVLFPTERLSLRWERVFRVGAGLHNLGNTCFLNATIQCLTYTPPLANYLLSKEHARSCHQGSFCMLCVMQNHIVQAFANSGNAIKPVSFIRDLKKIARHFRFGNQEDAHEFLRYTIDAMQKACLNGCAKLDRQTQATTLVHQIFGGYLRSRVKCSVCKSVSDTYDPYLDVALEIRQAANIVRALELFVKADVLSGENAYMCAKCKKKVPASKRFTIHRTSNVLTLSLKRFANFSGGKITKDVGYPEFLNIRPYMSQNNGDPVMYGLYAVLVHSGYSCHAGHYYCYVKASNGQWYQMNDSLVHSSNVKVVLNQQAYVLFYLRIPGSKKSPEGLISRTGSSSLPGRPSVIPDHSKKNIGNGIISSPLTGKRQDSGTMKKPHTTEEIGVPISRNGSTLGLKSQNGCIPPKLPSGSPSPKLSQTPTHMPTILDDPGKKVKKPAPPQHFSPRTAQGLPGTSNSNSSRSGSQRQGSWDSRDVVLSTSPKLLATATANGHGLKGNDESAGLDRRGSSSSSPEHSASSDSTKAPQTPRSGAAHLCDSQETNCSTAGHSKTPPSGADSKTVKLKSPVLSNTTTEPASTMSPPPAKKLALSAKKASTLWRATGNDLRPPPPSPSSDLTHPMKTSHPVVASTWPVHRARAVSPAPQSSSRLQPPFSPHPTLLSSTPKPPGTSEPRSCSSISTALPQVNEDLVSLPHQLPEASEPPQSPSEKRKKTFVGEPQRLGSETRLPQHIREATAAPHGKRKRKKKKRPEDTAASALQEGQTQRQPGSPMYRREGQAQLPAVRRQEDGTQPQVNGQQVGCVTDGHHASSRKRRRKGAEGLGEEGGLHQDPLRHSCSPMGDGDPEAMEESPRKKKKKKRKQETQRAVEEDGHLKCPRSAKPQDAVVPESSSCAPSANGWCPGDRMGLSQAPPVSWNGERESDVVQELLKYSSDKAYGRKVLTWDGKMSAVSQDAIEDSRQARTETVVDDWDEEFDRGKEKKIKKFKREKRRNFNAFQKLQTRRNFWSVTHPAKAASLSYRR
Summary of the method: as §1

USP38 = target: T2, USP38 (UniProt Q8NB14)
T2 sequence (whole entry): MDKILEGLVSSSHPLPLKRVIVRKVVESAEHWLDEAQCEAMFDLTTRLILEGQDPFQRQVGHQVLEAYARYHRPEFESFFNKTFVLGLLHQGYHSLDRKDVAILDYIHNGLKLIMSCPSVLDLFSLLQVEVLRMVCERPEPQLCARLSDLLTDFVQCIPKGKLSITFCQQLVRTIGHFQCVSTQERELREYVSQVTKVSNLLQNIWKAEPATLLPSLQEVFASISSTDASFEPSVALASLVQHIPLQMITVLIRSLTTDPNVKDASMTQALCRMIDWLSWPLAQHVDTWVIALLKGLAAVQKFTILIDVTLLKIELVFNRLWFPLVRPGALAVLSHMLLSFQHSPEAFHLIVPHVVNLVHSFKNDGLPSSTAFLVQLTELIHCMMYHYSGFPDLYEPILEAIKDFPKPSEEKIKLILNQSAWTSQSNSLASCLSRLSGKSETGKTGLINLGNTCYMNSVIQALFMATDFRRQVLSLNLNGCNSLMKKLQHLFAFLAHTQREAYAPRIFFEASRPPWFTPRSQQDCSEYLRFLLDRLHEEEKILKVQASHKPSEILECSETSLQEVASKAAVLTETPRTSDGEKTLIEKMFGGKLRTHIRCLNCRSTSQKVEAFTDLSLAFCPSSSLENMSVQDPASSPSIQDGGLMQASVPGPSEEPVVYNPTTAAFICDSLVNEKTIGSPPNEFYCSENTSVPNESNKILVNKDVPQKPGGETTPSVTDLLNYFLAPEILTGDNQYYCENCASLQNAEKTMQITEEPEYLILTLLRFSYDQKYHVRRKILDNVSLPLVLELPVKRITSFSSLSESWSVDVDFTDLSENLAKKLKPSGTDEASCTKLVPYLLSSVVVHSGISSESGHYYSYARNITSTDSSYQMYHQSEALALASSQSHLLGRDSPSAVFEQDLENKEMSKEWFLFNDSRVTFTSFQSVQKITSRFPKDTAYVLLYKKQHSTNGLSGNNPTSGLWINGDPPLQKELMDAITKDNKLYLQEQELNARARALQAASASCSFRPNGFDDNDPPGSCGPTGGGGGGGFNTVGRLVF
Summary of the method: as §1

USP39 = target: T3, USP39 (UniProt Q53GS9)
T3 sequence (whole entry): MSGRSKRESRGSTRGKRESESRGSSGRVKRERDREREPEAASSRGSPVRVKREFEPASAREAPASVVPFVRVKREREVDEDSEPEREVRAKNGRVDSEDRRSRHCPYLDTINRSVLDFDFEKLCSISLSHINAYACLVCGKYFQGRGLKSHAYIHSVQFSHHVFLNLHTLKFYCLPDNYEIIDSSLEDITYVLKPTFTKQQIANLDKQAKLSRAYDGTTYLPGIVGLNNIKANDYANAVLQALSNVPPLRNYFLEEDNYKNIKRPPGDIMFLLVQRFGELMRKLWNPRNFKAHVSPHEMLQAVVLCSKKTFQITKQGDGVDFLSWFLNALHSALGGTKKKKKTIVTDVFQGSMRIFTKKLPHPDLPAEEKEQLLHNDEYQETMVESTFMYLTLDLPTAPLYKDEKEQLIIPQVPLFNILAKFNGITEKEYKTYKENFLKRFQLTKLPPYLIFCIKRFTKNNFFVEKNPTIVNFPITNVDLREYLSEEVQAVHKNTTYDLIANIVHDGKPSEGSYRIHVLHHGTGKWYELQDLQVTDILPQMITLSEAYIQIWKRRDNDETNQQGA
Summary of the method: as §1

USP4 = target: T4, USP4 (UniProt Q13107)
T4 sequence (whole entry): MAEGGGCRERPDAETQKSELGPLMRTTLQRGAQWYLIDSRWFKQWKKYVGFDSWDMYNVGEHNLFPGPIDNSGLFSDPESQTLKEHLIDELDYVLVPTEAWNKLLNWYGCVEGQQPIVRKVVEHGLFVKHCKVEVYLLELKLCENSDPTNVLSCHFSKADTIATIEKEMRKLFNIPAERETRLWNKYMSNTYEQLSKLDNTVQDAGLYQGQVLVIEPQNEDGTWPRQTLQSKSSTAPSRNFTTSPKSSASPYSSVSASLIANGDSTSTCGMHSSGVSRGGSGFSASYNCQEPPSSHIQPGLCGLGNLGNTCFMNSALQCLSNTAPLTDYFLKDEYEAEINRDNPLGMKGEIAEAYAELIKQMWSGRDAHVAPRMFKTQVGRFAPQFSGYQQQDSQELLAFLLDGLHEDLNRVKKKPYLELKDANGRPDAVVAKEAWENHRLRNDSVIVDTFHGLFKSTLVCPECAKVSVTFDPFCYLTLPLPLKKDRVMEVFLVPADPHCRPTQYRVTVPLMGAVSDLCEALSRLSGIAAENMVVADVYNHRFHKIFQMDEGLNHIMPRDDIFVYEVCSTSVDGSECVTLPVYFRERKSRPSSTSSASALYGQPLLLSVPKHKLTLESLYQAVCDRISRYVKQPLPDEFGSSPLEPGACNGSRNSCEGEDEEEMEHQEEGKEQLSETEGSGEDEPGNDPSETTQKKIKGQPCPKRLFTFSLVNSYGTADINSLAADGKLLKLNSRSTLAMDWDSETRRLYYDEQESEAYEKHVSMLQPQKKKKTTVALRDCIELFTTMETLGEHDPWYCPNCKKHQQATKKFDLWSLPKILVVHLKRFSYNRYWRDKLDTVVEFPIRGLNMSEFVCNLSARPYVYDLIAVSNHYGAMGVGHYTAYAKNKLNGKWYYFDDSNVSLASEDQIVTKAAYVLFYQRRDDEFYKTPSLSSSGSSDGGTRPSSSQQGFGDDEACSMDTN
Summary of the method: as §1

Measured: log2 ratio of Biotin-Ahx-Ub-VS probe labelling

USP34, sequence (Q70CQ2 whole entry, the tested form may be a part): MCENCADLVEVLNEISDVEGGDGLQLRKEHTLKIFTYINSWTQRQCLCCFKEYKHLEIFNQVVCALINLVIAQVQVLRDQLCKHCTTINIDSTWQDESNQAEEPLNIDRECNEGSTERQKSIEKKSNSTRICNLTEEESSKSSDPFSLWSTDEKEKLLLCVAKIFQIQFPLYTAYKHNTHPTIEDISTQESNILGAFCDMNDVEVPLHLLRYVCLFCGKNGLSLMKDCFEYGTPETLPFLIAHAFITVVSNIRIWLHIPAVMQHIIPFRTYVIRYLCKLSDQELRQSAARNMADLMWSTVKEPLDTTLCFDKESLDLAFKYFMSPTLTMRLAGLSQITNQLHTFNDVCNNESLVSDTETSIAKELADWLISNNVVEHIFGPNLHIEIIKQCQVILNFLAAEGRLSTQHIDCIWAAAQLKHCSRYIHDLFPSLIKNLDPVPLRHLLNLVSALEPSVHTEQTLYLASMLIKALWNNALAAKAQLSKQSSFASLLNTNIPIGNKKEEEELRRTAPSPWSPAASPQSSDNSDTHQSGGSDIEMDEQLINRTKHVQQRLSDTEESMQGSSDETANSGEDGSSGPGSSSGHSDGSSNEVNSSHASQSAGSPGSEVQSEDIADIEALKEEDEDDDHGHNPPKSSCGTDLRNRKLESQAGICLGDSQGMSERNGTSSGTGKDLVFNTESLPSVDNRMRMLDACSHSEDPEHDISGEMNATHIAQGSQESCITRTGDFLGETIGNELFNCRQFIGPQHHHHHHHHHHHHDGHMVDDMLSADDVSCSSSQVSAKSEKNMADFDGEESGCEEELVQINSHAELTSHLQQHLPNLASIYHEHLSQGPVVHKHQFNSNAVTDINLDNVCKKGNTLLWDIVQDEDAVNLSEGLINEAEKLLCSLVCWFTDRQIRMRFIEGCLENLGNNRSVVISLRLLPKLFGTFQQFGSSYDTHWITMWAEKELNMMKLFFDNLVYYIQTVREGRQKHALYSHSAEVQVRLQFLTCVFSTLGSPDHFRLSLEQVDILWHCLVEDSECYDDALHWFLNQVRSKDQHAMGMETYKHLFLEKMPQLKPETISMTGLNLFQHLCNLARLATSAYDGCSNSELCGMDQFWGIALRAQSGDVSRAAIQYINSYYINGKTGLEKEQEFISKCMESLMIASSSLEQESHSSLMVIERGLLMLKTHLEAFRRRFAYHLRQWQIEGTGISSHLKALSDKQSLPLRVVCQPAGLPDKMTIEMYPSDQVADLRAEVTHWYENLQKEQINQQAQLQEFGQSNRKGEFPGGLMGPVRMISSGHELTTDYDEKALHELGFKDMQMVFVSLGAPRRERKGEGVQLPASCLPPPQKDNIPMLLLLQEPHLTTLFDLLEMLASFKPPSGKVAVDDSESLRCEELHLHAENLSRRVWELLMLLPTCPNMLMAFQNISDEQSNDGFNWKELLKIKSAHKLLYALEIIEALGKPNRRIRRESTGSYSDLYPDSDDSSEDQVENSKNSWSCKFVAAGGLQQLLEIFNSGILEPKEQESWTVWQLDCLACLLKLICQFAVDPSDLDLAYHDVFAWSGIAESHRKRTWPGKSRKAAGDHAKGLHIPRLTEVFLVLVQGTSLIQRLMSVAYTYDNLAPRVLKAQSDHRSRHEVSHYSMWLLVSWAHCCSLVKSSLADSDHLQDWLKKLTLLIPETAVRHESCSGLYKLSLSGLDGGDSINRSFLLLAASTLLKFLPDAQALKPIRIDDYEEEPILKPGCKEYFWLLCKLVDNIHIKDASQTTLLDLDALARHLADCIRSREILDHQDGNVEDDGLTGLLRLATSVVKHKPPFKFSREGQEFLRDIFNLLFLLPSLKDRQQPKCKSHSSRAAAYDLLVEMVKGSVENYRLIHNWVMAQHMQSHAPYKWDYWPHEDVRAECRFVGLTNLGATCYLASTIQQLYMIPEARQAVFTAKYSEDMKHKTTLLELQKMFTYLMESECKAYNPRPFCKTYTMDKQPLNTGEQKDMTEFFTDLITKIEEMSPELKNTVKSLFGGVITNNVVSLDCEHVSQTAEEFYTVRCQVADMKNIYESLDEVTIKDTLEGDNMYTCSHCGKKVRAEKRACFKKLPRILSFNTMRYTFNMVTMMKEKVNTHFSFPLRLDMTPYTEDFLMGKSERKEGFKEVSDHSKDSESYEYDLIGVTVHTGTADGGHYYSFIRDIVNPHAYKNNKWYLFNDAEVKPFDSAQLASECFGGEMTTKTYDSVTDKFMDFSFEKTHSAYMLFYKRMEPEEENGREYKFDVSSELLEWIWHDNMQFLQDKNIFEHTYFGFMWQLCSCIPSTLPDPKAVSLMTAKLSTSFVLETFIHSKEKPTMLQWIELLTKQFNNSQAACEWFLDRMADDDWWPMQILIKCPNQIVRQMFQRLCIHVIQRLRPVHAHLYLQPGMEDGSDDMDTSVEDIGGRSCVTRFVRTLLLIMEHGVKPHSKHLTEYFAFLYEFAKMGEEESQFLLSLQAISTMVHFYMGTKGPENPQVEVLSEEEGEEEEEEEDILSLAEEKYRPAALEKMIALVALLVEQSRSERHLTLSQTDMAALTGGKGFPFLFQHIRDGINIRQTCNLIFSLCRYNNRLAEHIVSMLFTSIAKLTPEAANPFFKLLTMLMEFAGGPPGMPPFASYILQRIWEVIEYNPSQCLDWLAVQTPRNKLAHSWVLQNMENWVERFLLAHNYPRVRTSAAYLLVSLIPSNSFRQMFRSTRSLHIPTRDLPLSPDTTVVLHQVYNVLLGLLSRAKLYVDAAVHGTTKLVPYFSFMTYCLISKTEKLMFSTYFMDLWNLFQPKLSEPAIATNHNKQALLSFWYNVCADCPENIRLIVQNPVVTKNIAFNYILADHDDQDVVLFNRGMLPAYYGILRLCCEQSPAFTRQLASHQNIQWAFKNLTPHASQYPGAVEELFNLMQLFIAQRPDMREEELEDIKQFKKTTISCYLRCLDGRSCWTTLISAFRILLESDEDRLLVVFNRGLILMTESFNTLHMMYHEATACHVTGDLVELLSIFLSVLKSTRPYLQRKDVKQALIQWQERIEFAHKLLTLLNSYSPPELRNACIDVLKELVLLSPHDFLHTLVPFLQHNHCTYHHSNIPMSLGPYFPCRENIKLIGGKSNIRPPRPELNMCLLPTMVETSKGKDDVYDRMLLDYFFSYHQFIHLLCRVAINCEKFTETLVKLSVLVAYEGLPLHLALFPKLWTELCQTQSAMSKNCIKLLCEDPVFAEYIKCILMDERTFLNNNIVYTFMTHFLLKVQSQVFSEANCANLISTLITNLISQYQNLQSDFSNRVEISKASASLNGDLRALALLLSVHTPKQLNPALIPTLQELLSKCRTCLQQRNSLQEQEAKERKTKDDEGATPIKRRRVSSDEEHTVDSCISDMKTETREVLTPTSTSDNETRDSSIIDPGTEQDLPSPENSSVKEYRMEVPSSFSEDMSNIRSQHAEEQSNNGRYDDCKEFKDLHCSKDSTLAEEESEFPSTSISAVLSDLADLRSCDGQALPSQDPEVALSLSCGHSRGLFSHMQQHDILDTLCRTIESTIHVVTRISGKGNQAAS

CC(C)n1nccc1NC(=O)CCl
inactive: USP34 -0.109 | USP36 -0.0105 | USP38 -0.0818 | USP39 -0.252 | USP4 -0.0708
